IL1B secr inh: inflammasome signaling inhibition, IL-1 beta readout; THP-1 LPS/ATP IL-1B secretion, AlphaLISA, 16 h; active compounds read low; activity change, % at 57.5 µM; 360,000 compounds, 4.7% hits; in the data active = activity change below about -50%; inconclusive = mostly about -30% to -49%
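THP-1 cells pretreated 1 hr with compounds (up to 57.5 uM final), then stimulated with LPS (250 ng/mL final) plus ATP (1.25 mM final); secreted IL-1B measured by AlphaLISA after 16 hr, decreased signal indicating inhibition.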
ELG1 repair inh: inhibitors of ELG1-dependent DNA repair in HEK293T cells. AID 504467. Potency, µM (series often up to 46.1 µM), actives largely listed as inhibitors. HEK293T ELG1-luciferase reporter, luminescence, 16 h; DNA damage induced by 5-fluorouridine. 330,000 compounds, 2.3% hits; note: nearly all actives have a fitted effect of over 55% in size
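HEK293T cells expressing luciferase-tagged ELG1 (2,000/well) received 5-Fluorouridine plus compound or DMSO for 16 hr at 37 °C. Luciferase was read by ONE-Glo luminescence after 30 min at room temperature.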
DT40 TDP1 CPT: growth inhibition of DT40 Tdp1-/-;hTDP1 cells with camptothecin (screen for TDP1 inhibitors) | chicken DT40 Tdp1-/-;hTDP1 cells + 20 nM CPT, ATP luminescence, 48 h | Potency, µM (series often up to 46.2 µM), usual class: inhibitors | 420,000 compounds, 12% hits | AID 686979; note: nearly all actives have a fitted effect of over 55% in size
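Chicken DT40 Tdp1-/- cells complemented with human TDP1, 400 cells/well, exposed to compounds plus 20 nM camptothecin for at least 48 h at 37 C; viability read as ATP content by CellTiter-Glo luminescence.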
HT1080 IDH1KD tx: HT-1080 IDH1 knockdown cell toxicity (counter line); HT-1080 IDH1 knockdown viability, ATP luminescence, 48 h; Potency, µM (highest dose often 46.1 µM), usual class: cytotoxic; 360,000 compounds, 2% hits
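Viability of IDH1-knockdown HT-1080 fibrosarcoma cells was assessed by CellTiter-Glo after 48 h at 37 °C with titrated compound; concentration-effect curves were classified by fit quality and response size.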
DT40 TDP1 no CPT: qHTS for Inhibitors of human tyrosyl-DNA phosphodiesterase 1 (TDP1): qHTS in cells in absence of CPT. DT40 Tdp1-/- hTDP1 cells, no CPT, ATP luminescence, 48 h. Potency, µM (doses to about 46.2 µM), actives largely listed as inhibitors. 420,000 compounds, 15% hits; note: nearly all actives have a fitted effect of over 55% in size
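Compound effects on proliferation are scored in DT40 Tdp1-/-;hTDP1 cells in the absence of CPT. ATP levels (CellTiter-Glo luminescence) are recorded after a ≥48 hr, 37 °C incubation.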
HT1080-NT tox: kills 2HG-producing HT-1080-NT fibrosarcoma cells. Potency, µM (doses to about 46.1 µM), most hits filed as cytotoxic. 360,000 compounds, 1.6% hits. HT-1080-NT fibrosarcoma viability, CellTiter-Glo ATP luminescence, 48 h;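 note: NT is the 2HG producing partner of a matched IDH1 knockdown line; nearly all actives have a fitted effect of over 55% in size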
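750 cells/well, RPMI + 5% FBS; 2 h settle, compound pin-transfer, 48 h at 37 degrees C. CellTiter-Glo 10 min RT, luminescence. Normalized to DMSO and media-only wells.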
A number is an active result; [ ] = remark or other dose. Shown are actives, neighbours in structure and some others; about 19% of the full set was active somewhere. Unless noted, calls come from the whole dose curve; as a rule, active = well fitted curve in the direction sought with a large enough effect; inconclusive = small, poorly fitted or top-dose-only effect, or another doubt; inactive = no such curve, though single readings can be large; an effect the other way counts as inactive or inconclusive.

Results for CCCCCNc1nc2sc3c(c2c(=O)n1-c1cccc(Cl)c1)CCN(C)C3 ?
IL1B secr inh: -57; ELG1 repair inh: inconclusive; DT40 TDP1 CPT: 12µM; HT1080 IDH1KD tx: inconclusive; DT40 TDP1 no CPT: 12µM; HT1080-NT tox: 15µM

Results for CN(C)CCCN(C(=O)COc1ccccc1)c1nc2ccc(F)cc2s1 ?
IL1B secr inh: inactive; ELG1 repair inh: inactive; DT40 TDP1 CPT: inactive; HT1080 IDH1KD tx: inactive; DT40 TDP1 no CPT: inactive; HT1080-NT tox: inactive

Results for COc1ccc(NS(=O)(=O)c2ccc(I)cc2)cc1N1CCN(C)CC1 ?
DT40 TDP1 CPT: 27µM; DT40 TDP1 no CPT: 30µM

Results for COc1ccccc1-c1cn(-c2ccccc2)c(=S)[nH]1 ?
IL1B secr inh: inactive; ELG1 repair inh: inconclusive; DT40 TDP1 CPT: inconclusive; HT1080 IDH1KD tx: inactive; DT40 TDP1 no CPT: 21µM; HT1080-NT tox: inactive

Results for O=C1COc2cc(S(=O)(=O)NCc3ccco3)c(Cl)cc2N1 ?
DT40 TDP1 CPT: 18µM; DT40 TDP1 no CPT: inconclusive

How did Cc1ccccc1C(=O)c1cccn1CC(=O)NCCCN1CCCCC1 do in these assays?
IL1B secr inh: inactive; ELG1 repair inh: inactive; DT40 TDP1 CPT: inactive; HT1080 IDH1KD tx: inactive; DT40 TDP1 no CPT: inactive; HT1080-NT tox: inactive

Results for COC(=O)C1=C(C(=O)OC)C(C(=O)OC)N2C=CC=CC2=C1C(=O)OC (stereo not drawn) ?
IL1B secr inh: inactive; DT40 TDP1 CPT: inactive; HT1080 IDH1KD tx: inactive; DT40 TDP1 no CPT: inactive; HT1080-NT tox: inactive

How did O=C1N/C(=N\N=C\c2cccs2)SC1Cc1cccc(Cl)c1Cl (stereo not drawn) do in these assays?
IL1B secr inh: inactive; ELG1 repair inh: inconclusive; DT40 TDP1 CPT: 3.26µM; HT1080 IDH1KD tx: 6.51µM; DT40 TDP1 no CPT: 5.17µM; HT1080-NT tox: 4.61µM

What do the screens show for `CC(=O)Nc1ccc(NC(=O)C2(C)CC2(Cl)Cl)cc1` (stereo not drawn)?
IL1B secr inh: inactive; ELG1 repair inh: inactive; DT40 TDP1 CPT: inconclusive; HT1080 IDH1KD tx: inactive; DT40 TDP1 no CPT: 18µM; HT1080-NT tox: inactive

What do the screens show for `O=C(c1cccc(N2C(=O)C3C4C=CC(C4)C3C2=O)c1)N1CCCc2ccccc21` (stereo not drawn)?
IL1B secr inh: inactive; ELG1 repair inh: inactive; DT40 TDP1 CPT: inactive; HT1080 IDH1KD tx: inactive; DT40 TDP1 no CPT: inconclusive; HT1080-NT tox: inactive

Results for COC(=O)C1=C(C)NC(C)=C([N+](=O)[O-])[C@H]1c1ccccc1C(F)(F)F ?
DT40 TDP1 CPT: inconclusive; DT40 TDP1 no CPT: 11.2µM

What do the screens show for `COc1ccc(CNC(=O)Cc2csc(NC(=O)Nc3ccccc3OC)n2)cc1`?
IL1B secr inh: inconclusive; ELG1 repair inh: inconclusive; DT40 TDP1 CPT: inconclusive; HT1080 IDH1KD tx: inactive; DT40 TDP1 no CPT: 15µM; HT1080-NT tox: inactive

How did COc1cc(NCCCCC(C)N)c2nccc(C)c2c1 (stereo not drawn) do in these assays?
IL1B secr inh: inactive; DT40 TDP1 CPT: 5.8µM; HT1080 IDH1KD tx: inconclusive; DT40 TDP1 no CPT: 3.7µM; HT1080-NT tox: inconclusive

What do the screens show for `CCCN1CNc2c(c(=O)[nH]c(=S)n2Cc2ccc(OC)c(OC)c2)C1`?
DT40 TDP1 CPT: inactive; HT1080 IDH1KD tx: inactive; DT40 TDP1 no CPT: inactive; HT1080-NT tox: inactive

What do the screens show for `Cc1onc(-c2ccccc2)c1C(=O)N1CCCc2ccccc21`?
IL1B secr inh: inactive; ELG1 repair inh: inactive; DT40 TDP1 CPT: inconclusive; HT1080 IDH1KD tx: inactive; DT40 TDP1 no CPT: 16.4µM; HT1080-NT tox: inactive

What do the screens show for `COc1ccc(Br)cc1CN(C)C(=O)c1ccccc1SCC(=O)N1CCCC1`?
IL1B secr inh: -53; DT40 TDP1 CPT: inconclusive; HT1080 IDH1KD tx: inactive; DT40 TDP1 no CPT: inconclusive; HT1080-NT tox: inactive

Results for COc1ccc(CN2CCN(C(=O)c3c(-c4ccccc4)noc3C)CC2)cc1F ?
IL1B secr inh: inactive; ELG1 repair inh: inconclusive; DT40 TDP1 CPT: inconclusive; HT1080 IDH1KD tx: inactive; DT40 TDP1 no CPT: 23µM; HT1080-NT tox: inactive

Results for CCOc1ccc(NC(=O)CSC2=NN3CCCC(=O)N=C3S2)cc1 ?
IL1B secr inh: inactive; ELG1 repair inh: inactive; DT40 TDP1 CPT: inconclusive; HT1080 IDH1KD tx: inactive; DT40 TDP1 no CPT: inconclusive; HT1080-NT tox: inactive

Results for COCc1cccc(-c2csc(C(C)(NC(C)=O)c3ccc(OC)cc3)n2)c1 (stereo not drawn) ?
IL1B secr inh: inactive; DT40 TDP1 CPT: 18µM; HT1080 IDH1KD tx: inactive; DT40 TDP1 no CPT: inconclusive; HT1080-NT tox: inactive

Bioassay records: PubChem, National Center for Advancing Translational Sciences (NCATS)
